Measurements: PubChem BioAssay AID1159580 (chemical genetic matrix, 2015)
Where “and” joins values, the source holds several entries; their conditions need not be identical. Equal entries are not always repeated. About 2,000 (36%) of roughly 5,500 compounds were called active. Inconclusive results (about 18%) are left out. Cut-off read from the data, not from the text of the source: active = normalized growth mostly below about 0.91 (no sharp cut-off); inconclusive = no clear call, values can overlap the other calls; inactive = mostly above about 0.92. The list shows a part of the results.

Assay: chemical genetic growth profiling, strain panel (AID 1159580);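 note: tested at 20 µM; growth read once vehicle control cultures reached saturation at 30 °C; 1 = growth at the plate median or of vehicle wells; lower values mean less growth of the strain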
Settings: S. cerevisiae deletion strains, growth OD

**Q.** Which normalized growth (locus YAL021C, strain ccr4, stronger effect = lower value) does the source give for CCCCCCCCNC(C)C(O)c1ccc(SC(C)C)cc1 (stereo not drawn) here?
**A.** 0.0594 (active)

**Q.** And the normalized growth (locus YAL026C, strain drs2, stronger effect = lower value)?
**A.** 0.0595 (active)

**Q.** What about the normalized growth (locus YAL030W, strain snc1, stronger effect = lower value) of the same molecule?
**A.** 0.0546 (active)

**Q.** And the normalized growth (locus YBL061C, strain skt5, stronger effect = lower value)?
**A.** 0.0571 (active)

**Q.** And the normalized growth (locus YBR009C, strain hhf1, stronger effect = lower value)?
**A.** 0.0563 (active)

**Q.** And the normalized growth (locus YBR021W, strain FUR4, stronger effect = lower value)?
**A.** 0.0834 (active)

**Q.** And the normalized growth (locus YBR023C, strain chs3, stronger effect = lower value)?
**A.** 0.0584 (active)

**Q.** And the normalized growth (locus YBR171W, strain sec66, stronger effect = lower value)?
**A.** 0.0741 (active)

**Q.** And the normalized growth (locus YBR229C, strain ROT2, stronger effect = lower value)?
**A.** 0.0441 (active)

**Q.** And the normalized growth (locus YBR231C, strain swc5, stronger effect = lower value)?
**A.** 0.0585 (active)

**Q.** What about the normalized growth (locus YBR279W, strain paf1, stronger effect = lower value) of the same molecule?
**A.** 0.0682 (active)

**Q.** And the normalized growth (locus YCL011C, strain gbp2, stronger effect = lower value)?
**A.** 0.055 (active)

**Q.** What about the normalized growth (locus YCL016C, strain dcc1, stronger effect = lower value) of the same molecule?
**A.** 0.0618 (active)

**Q.** And the normalized growth (locus YCL029C, strain bik1, stronger effect = lower value)?
**A.** 0.0564 (active)

**Q.** And the normalized growth (locus YCL069W, strain vba3, stronger effect = lower value)?
**A.** 0.0585 (active)

**Q.** What about the normalized growth (locus YCR088W, strain abp1, stronger effect = lower value) of the same molecule?
**A.** 0.0581 (active)

**Q.** What about the normalized growth (locus YDL005C, strain med2, stronger effect = lower value) of the same molecule?
**A.** 0.0745 (active)

**Q.** And the normalized growth (locus YDL035C, strain GPR1, stronger effect = lower value)?
**A.** 0.0475 (active)

**Q.** And the normalized growth (locus YDL040C, strain nat1, stronger effect = lower value)?
**A.** 0.0579 (active)

**Q.** And the normalized growth (locus YDL074C, strain BRE1, stronger effect = lower value)?
**A.** 0.0735 (active)

**Q.** What about the normalized growth (locus YDL101C, strain DUN1, stronger effect = lower value) of the same molecule?
**A.** 0.0522 (active)

**Q.** And the normalized growth (locus YDL134C, strain PPH21, stronger effect = lower value)?
**A.** 0.047 (active)

**Q.** And the normalized growth (locus YDL185W, strain tfp1, stronger effect = lower value)?
**A.** 0.262 (active)

**Q.** And the normalized growth (locus YDL192W, strain arf1, stronger effect = lower value)?
**A.** 0.0576 (active)

**Q.** And the normalized growth (locus YDR001C, strain nth1, stronger effect = lower value)?
**A.** 0.06 (active)

**Q.** What about the normalized growth (locus YDR069C, strain doa4, stronger effect = lower value) of the same molecule?
**A.** 0.0584 (active)

**Q.** And the normalized growth (locus YDR101C, strain arx1, stronger effect = lower value)?
**A.** 0.0541 (active)

**Q.** And the normalized growth (locus YDR137W, strain rgp1, stronger effect = lower value)?
**A.** 0.0948 (active)

**Q.** What about the normalized growth (locus YDR150W, strain NUM1, stronger effect = lower value) of the same molecule?
**A.** 0.0542 (active)

**Q.** And the normalized growth (locus YDR159W, strain sac3, stronger effect = lower value)?
**A.** 0.0734 (active)

**Q.** And the normalized growth (locus YDR162C, strain NBP2, stronger effect = lower value)?
**A.** 0.0459 (active)

**Q.** What about the normalized growth (locus YDR195W, strain ref2) of the same molecule?
**A.** 0.0984 (active)

**Q.** What about the normalized growth (locus YDR297W, strain sur2, stronger effect = lower value) of the same molecule?
**A.** 0.0553 (active)

**Q.** What about the normalized growth (locus YDR318W, strain mcm21, stronger effect = lower value) of the same molecule?
**A.** 0.0585 (active)

**Q.** And the normalized growth (locus YDR334W, strain swr1, stronger effect = lower value)?
**A.** 0.0597 (active)

**Q.** And the normalized growth (locus YDR335W, strain msn5, stronger effect = lower value)?
**A.** 0.0583 (active)

**Q.** What about the normalized growth (locus YDR388W, stronger effect = lower value) of the same molecule?
**A.** 0.054 (active)

**Q.** What about the normalized growth (locus YDR392W, strain spt3, stronger effect = lower value) of the same molecule?
**A.** 0.0655 (active)

**Q.** What about the normalized growth (locus YDR502C, strain sam2, stronger effect = lower value) of the same molecule?
**A.** 0.056 (active)

**Q.** What about the normalized growth (locus YEL003W, strain gim4, stronger effect = lower value) of the same molecule?
**A.** 0.0594 (active)

**Q.** What about the normalized growth (locus YEL037C, strain rad23, stronger effect = lower value) of the same molecule?
**A.** 0.0554 (active)

**Q.** And the normalized growth (locus YEL061C, strain CIN8 (second series), stronger effect = lower value)?
**A.** 0.0597 (active)

**Q.** What about the normalized growth (locus YEL061C, strain CIN8, stronger effect = lower value) of the same molecule?
**A.** 0.0482 (active)

**Q.** What about the normalized growth (locus YER015W, strain faa2, stronger effect = lower value) of the same molecule?
**A.** 0.0595 (active)

**Q.** What about the normalized growth (locus YER016W, strain bim1, stronger effect = lower value) of the same molecule?
**A.** 0.0591 (active)

**Q.** And the normalized growth (locus YER110C, stronger effect = lower value)?
**A.** 0.0696 (active)

**Q.** And the normalized growth (locus YER111C, strain swi4, stronger effect = lower value)?
**A.** 0.0814 (active)

**Q.** What about the normalized growth (locus YER155C, strain BEM2 (second series), stronger effect = lower value) of the same molecule?
**A.** 0.0808 (active)

**Q.** What about the normalized growth (locus YER155C, strain BEM2, stronger effect = lower value) of the same molecule?
**A.** 0.0577 (active)

**Q.** And the normalized growth (locus YER167W, strain BCK2, stronger effect = lower value)?
**A.** 0.0469 (active)

**Q.** What about the normalized growth (locus YFR010W, strain ubp6, stronger effect = lower value) of the same molecule?
**A.** 0.0616 (active)

**Q.** What about the normalized growth (locus YGL078C, strain dbp3, stronger effect = lower value) of the same molecule?
**A.** 0.902 (active)

**Q.** And the normalized growth (locus YGL086W, strain mad1, stronger effect = lower value)?
**A.** 0.0521 (active)

**Q.** What about the normalized growth (locus YGL167C, strain pmr1, stronger effect = lower value) of the same molecule?
**A.** 0.077 (active)

**Q.** What about the normalized growth (locus YGL173C, strain kem1, stronger effect = lower value) of the same molecule?
**A.** 0.0661 (active)

**Q.** And the normalized growth (locus YGL227W, strain vid30, stronger effect = lower value)?
**A.** 0.06 (active)

**Q.** And the normalized growth (locus YGL240W, strain doc1, stronger effect = lower value)?
**A.** 0.0665 (active)

**Q.** And the normalized growth (locus YGL248W, strain PDE1, stronger effect = lower value)?
**A.** 0.0436 (active)

**Q.** And the normalized growth (locus YGL253W, strain hxk2, stronger effect = lower value)?
**A.** 0.0517 (active)

**Q.** What about the normalized growth (locus YGR135W, strain pre9, stronger effect = lower value) of the same molecule?
**A.** 0.0567 (active)

**Q.** And the normalized growth (locus YGR252W, strain gcn5, stronger effect = lower value)?
**A.** 0.109 (active)

**Q.** What about the normalized growth (locus YHR013C, strain ard1, stronger effect = lower value) of the same molecule?
**A.** 0.0967 (active)

**Q.** What about the normalized growth (locus YHR027C, strain rpn1, stronger effect = lower value) of the same molecule?
**A.** 0.0609 (active)

**Q.** What about the normalized growth (locus YHR030C, strain SLT2, stronger effect = lower value) of the same molecule?
**A.** 0.0483 (active) and 0.892 (inactive)

**Q.** And the normalized growth (locus YHR079C, strain IRE1 (second series), stronger effect = lower value)?
**A.** 0.0545 (active)

**Q.** What about the normalized growth (locus YHR079C, strain IRE1, stronger effect = lower value) of the same molecule?
**A.** 0.911 (inactive)

**Q.** And the normalized growth (locus YHR094C, strain hxt1, stronger effect = lower value)?
**A.** 0.0553 (active)

**Q.** What about the normalized growth (locus YHR129C, strain ARP1, stronger effect = lower value) of the same molecule?
**A.** 0.0538 (active)

**Q.** What about the normalized growth (locus YHR142W, strain chs7, stronger effect = lower value) of the same molecule?
**A.** 0.0639 (active)

**Q.** And the normalized growth (locus YHR200W, strain rpn10, stronger effect = lower value)?
**A.** 0.0572 (active)

**Q.** And the normalized growth (locus YIL066C, strain RNR3, stronger effect = lower value)?
**A.** 0.0459 (active)

**Q.** And the normalized growth (locus YIL073C, strain SPO22, stronger effect = lower value)?
**A.** 0.102 (active)

**Q.** What about the normalized growth (locus YIL125W, strain kgd1, stronger effect = lower value) of the same molecule?
**A.** 1 (inactive)

**Q.** And the normalized growth (locus YIR030C, strain dcg1, stronger effect = lower value)?
**A.** 0.0568 (active)

**Q.** What about the normalized growth (locus YJL092W, strain hpr5, stronger effect = lower value) of the same molecule?
**A.** 0.0567 (active)

**Q.** And the normalized growth (locus YJL095W, strain BCK1 (second series), stronger effect = lower value)?
**A.** 0.0551 (active)

**Q.** What about the normalized growth (locus YJL095W, strain BCK1, stronger effect = lower value) of the same molecule?
**A.** 0.0554 (active) and 0.787 (active)

**Q.** What about the normalized growth (locus YJL115W, strain asf1, stronger effect = lower value) of the same molecule?
**A.** 0.069 (active)

**Q.** And the normalized growth (locus YJL129C, strain trk1, stronger effect = lower value)?
**A.** 0.0791 (active)

**Q.** And the normalized growth (locus YJL134W, strain LCB3, stronger effect = lower value)?
**A.** 0.0468 (active)

**Q.** And the normalized growth (locus YJL154C, strain vps35, stronger effect = lower value)?
**A.** 0.0585 (active)

**Q.** What about the normalized growth (locus YJL164C, strain tpk1, stronger effect = lower value) of the same molecule?
**A.** 0.0551 (active)

**Q.** What about the normalized growth (locus YJL166W, strain qcr8, stronger effect = lower value) of the same molecule?
**A.** 0.0569 (active)

**Q.** What about the normalized growth (locus YJL168C, strain set2, stronger effect = lower value) of the same molecule?
**A.** 0.0547 (active)

**Q.** What about the normalized growth (locus YJL187C, strain SWE1 (second series), stronger effect = lower value) of the same molecule?
**A.** 0.0448 (active)

**Q.** What about the normalized growth (locus YJR043C, strain POL32, stronger effect = lower value) of the same molecule?
**A.** 0.0599 (active)

**Q.** And the normalized growth (locus YJR066W, strain TOR1, stronger effect = lower value)?
**A.** 0.885 (inactive)

**Q.** And the normalized growth (locus YJR075W, strain HOC1, stronger effect = lower value)?
**A.** 0.0593 (active)
